Screens deposited in PubChem BioAssay by National Center for Advancing Translational Sciences (NCATS).
An excerpt weighted towards active compounds, which were near 20% of everything screened.
HCMV inh: blocks human cytomegalovirus replication | activity change, negative = inhibition, % at 57.5 µM | 410,000 compounds, 4.5% hits | HFF cells, HCMV-luciferase reporter, 72 h; active compounds read low | AID 1259415; in the data active means activity change below about -60%; inconclusive means no clear call, values can overlap the other calls; inactive means above about -39%; further: on the % scale 0 is the no-effect control and ±100 the full control effect
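Two-dose cell screen: HFF monolayers treated with compounds and infected with luciferase-expressing HCMV at 1 PFU/cell, 72 h at 37C, then lysed for luciferase measurement.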
Pf growth 96h: P. falciparum growth inhibition at 96 hours; P. falciparum luciferase reporter growth, 96 h; Potency, µM (doses to about 28.7 µM), for the others: at the top dose activity change, negative = inhibition, hits mostly inhibitors; 320,000 compounds, 6.9% hits; AID 504834; further: potency means the concentration at half of the fitted maximal effect; on the % scale 0 is the no-effect control and ±100 the full control effect
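96 h incubation, 37 C, 5% CO2, of luciferase-reporter P. falciparum-infected RBCs (2% hematocrit, 0.05% parasitemia final) with test compounds; endpoint luminescence.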
Pf growth 48h: P. falciparum growth inhibition at 48 hours (one generation). P. falciparum luciferase growth in erythrocytes, 48 h. Potency, µM (top dose mostly 28.7 µM), for inactives: at the top dose activity change, negative = inhibition, actives largely listed as inhibitors. 310,000 compounds, 5.9% hits. AID 504832; further: potency means the concentration at half of the fitted maximal effect; on the % scale 0 is the no-effect control and ±100 the full control effect
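Read-out is firefly luciferase luminescence from an integrated reporter in P. falciparum, so falling signal marks reduced parasite growth. Infected erythrocytes were at 2% hematocrit and 0.1% parasitemia (final) in Albumax-supplemented RPMI 1640.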
CHX counter: counter-screen hit for Shiga toxin inhibitors, cycloheximide. 300,000 compounds, 12% hits. max response, %. cell reporter, cycloheximide protein synthesis inhibition counterscreen; in the data active means max response mostly above about 13%, no sharp cut-off; inactive means mostly below about 14%; further: read at 38.3 µM for the half of the compounds with a filed dose; 0% is about no effect
Shiga toxin inh: blocks Shiga toxin action in Vero cells; Vero cells, Shiga toxin protein synthesis inhibition reporter; inhibition, % at 38.7 µM; 290,000 compounds, 9.2% hits; AID 2315; in the data active means inhibition mostly above about 28%, no sharp cut-off; inactive means mostly below about 43%; further: 0% is about no effect
The depositor's hits bear a star; ! = a repeat was not active. Unless noted, the call rests on the fitted dose curve; in most records, active means well fitted inhibition curve with a large enough effect; inconclusive means small, poorly fitted or top-dose-only effect, or another doubt; inactive means no such curve, though single readings can be large or run the other way.

How did CN(C)c1ccccc1-c1cc(NC=O)c2ncc(-c3cccc(C(F)(F)F)c3)n2c1 do in these assays?
HCMV inh: -1.8

How did Cc1ccc(NC(=O)CS(=O)CC(=O)Nc2ccccc2-c2ccc(C)o2)cc1 (stereo not given) do in these assays?
HCMV inh: -1.7; Pf growth 96h: inconclusive; Pf growth 48h: 0.3%; CHX counter: 0.2; Shiga toxin inh: -7.4

How did COc1ccc(CNC(=O)c2cc3cc4ccc(C)cc4nc3o2)cc1 do in these assays?
HCMV inh: -11.4

What do the screens show for `Cc1cc(C)c(S(=O)(=O)N2CCCOC2CNC(=O)C(=O)NCc2ccco2)c(C)c1` (stereo not given)?
HCMV inh: -11.7; Pf growth 96h: 17.0%; Pf growth 48h: 1.1%; CHX counter: 8.7; Shiga toxin inh: -3.0

Results for COCCN(Cc1nc(-c2ccc(-c3ccccc3)cc2)oc1C)C(C)C ?
HCMV inh: 172.4; Pf growth 96h: inconclusive; Pf growth 48h: 154.0%; CHX counter: 31.0*; Shiga toxin inh: 38.2*

How did O=C(Nc1c2c(nn1-c1ccc(Cl)cc1)CS(=O)(=O)C2)c1ccccc1F do in these assays?
HCMV inh: -7.7

Results for CCNS(=O)(=O)c1ccc(NC(=O)c2ccc(Cn3cc(Br)cn3)o2)cc1 ?
HCMV inh: inconclusive; Pf growth 96h: 11.7µM*; Pf growth 48h: -24.5%; CHX counter: -1.7; Shiga toxin inh: -12.8

How did COc1ccc(OC)c(NS(=O)(=O)c2cc3c(cc2Cl)N(C(C)=O)CCO3)c1 do in these assays?
HCMV inh: -37.9

How did Cc1ccnc2c1ccc1c(C)ccnc12 do in these assays?
Pf growth 96h: 4.65µM*; Pf growth 48h: 2.62µM*

How did COc1cccc(C(O)c2nc(-c3cc4ccccc4o3)cs2)c1 (stereo not given) do in these assays?
HCMV inh: 2.7

How did CCCCCCC(=O)Nc1nc(C)c(-c2csc(Nc3ccccc3OC)n2)s1 do in these assays?
HCMV inh: -22.2; Pf growth 96h: 3.7µM*; Pf growth 48h: inconclusive; CHX counter: 1.0; Shiga toxin inh: 4.1

How did CCCn1c2ccccc2c2cnn(CC(=O)N3CCN(c4ccccc4F)CC3)c(=O)c21 do in these assays?
HCMV inh: -35.2

Results for CCc1ccccc1NC(=O)COc1ccc(C(=S)N2CCCC2)cc1 ?
HCMV inh: inconclusive; Pf growth 96h: 46.8%; Pf growth 48h: inconclusive; CHX counter: -1.5; Shiga toxin inh: 1.7

Results for CC(C)[C@H](NC(=O)[C@@H]1Cc2ccccc2CN1)C(=O)Nc1ccc2c(c1)OCO2 ?
HCMV inh: -10.5; Pf growth 96h: inconclusive; Pf growth 48h: inconclusive; CHX counter: 22.9*; Shiga toxin inh: 37.2

Results for Cc1ccccc1N1CCN(C2CCCN(C(=O)CCN3CCCO3)C2)CC1 (stereo not given) ?
HCMV inh: 1.6; Pf growth 96h: 47.9%; Pf growth 48h: -9.2%; CHX counter: -2.2; Shiga toxin inh: 4.7

How did COc1ccc(-n2nc(N)c(C(N)=O)n2)cc1 do in these assays?
HCMV inh: -25.6; Pf growth 96h: 296.0%; Pf growth 48h: 107.0%; CHX counter: 33.0*; Shiga toxin inh: 39.3

Results for CCN(CC(=O)NCc1ccc(Cl)cc1)C(=O)CSCC(=O)Nc1ccc(C)cc1 ?
HCMV inh: -3.0; Pf growth 96h: -12.5%; Pf growth 48h: -15.3%

How did CC1CCN(S(=O)(=O)c2ccc(C(=O)Nc3ncccc3O)cc2)CC1 do in these assays?
HCMV inh: inconclusive; Pf growth 96h: 5.22µM*; Pf growth 48h: inconclusive; CHX counter: 7.3; Shiga toxin inh: 6.0

Results for Cc1ccc(NC(=O)CCCn2nc(C)c3c(C)n(-c4ccccc4)nc3c2=O)c(Cl)c1 ?
HCMV inh: 22.0; Pf growth 96h: 42.7%; Pf growth 48h: inconclusive; CHX counter: -2.5; Shiga toxin inh: 27.6

What do the screens show for `COc1cccc(N2CCN(C(=O)CN3CCSc4ccccc43)CC2)c1`?
HCMV inh: -8.7

How did C/C(=N\n1cnnc1)c1ccc(C#N)cc1 do in these assays?
HCMV inh: 42.8; Pf growth 96h: inconclusive; Pf growth 48h: 10.0%; CHX counter: 4.5; Shiga toxin inh: -5.4

How did CCC(C)[C@H]1CN=C(N)N1CCc1cccc(F)c1 (stereo not given in full) do in these assays?
HCMV inh: 10.4

Results for CCn1cc(CNC(=O)c2ccc3nc(Cc4ccccc4F)oc3c2)cn1 ?
HCMV inh: -2.9; Pf growth 96h: 6.0%; Pf growth 48h: 28.8%; CHX counter: 31.7*; Shiga toxin inh: 38.2

What do the screens show for `Cc1c(C(=O)N2CCN(c3ccc(F)cc3)CC2)sc2ncnc(N3CCN(c4ccccn4)CC3)c12`?
HCMV inh: -80.7*; Pf growth 96h: 11.8%; Pf growth 48h: 10.4µM*; CHX counter: -2.3; Shiga toxin inh: -3.3

Results for CS(=O)(=O)N1CCc2cc(C(=O)Nc3ccccc3Cl)ccc21 ?
HCMV inh: 65.2; Pf growth 96h: inconclusive; Pf growth 48h: 18.1%; CHX counter: 26.7*; Shiga toxin inh: 37.5

Results for O=C(Cc1cccc2ccccc12)N/N=C/c1ccncc1 ?
HCMV inh: -12.1; Pf growth 96h: 10.4µM*; Pf growth 48h: 0.0%; CHX counter: -3.0; Shiga toxin inh: 24.2

What do the screens show for `CCOc1ccccc1CN(Cc1ccco1)S(=O)(=O)c1ccc(-n2cnnn2)c(OC)c1`?
HCMV inh: -74.4*; Pf growth 48h: 10.4µM*; CHX counter: 7.0; Shiga toxin inh: 19.8

How did COC(=O)c1cc2c(N)c(C(=O)c3ccccc3)sc2nc1C(OC)OC do in these assays?
HCMV inh: 20.2; Pf growth 96h: inconclusive; Pf growth 48h: inconclusive; CHX counter: 24.1*; Shiga toxin inh: 36.8

How did O=C(CSc1ncnc2nc[nH]c12)c1ccccc1 do in these assays?
HCMV inh: 75.3; Pf growth 96h: 82.0%; Pf growth 48h: 95.0%; CHX counter: 35.3*; Shiga toxin inh: 99.6*

What do the screens show for `C=CCn1c(O)c(N=NC(=O)OCC)c2ccccc21`?
HCMV inh: -64.3*; Pf growth 96h: 30.5%; Pf growth 48h: 22.4%; CHX counter: 1.5; Shiga toxin inh: -5.2

How did COc1ccc(CNc2nc3c(c(=O)n(Cc4ccc(F)cc4)c(=O)n3C)n2C)cc1 do in these assays?
HCMV inh: -19.9; Pf growth 96h: -24.6%; Pf growth 48h: 9.28µM*; CHX counter: 3.9; Shiga toxin inh: 10.6

What do the screens show for `COc1ccc(C(C)(C)C)cc1NC(=O)c1cc(S(=O)(=O)N(C)C)ccc1N1CCCC1`?
HCMV inh: -34.8; Pf growth 96h: 9.28µM*; Pf growth 48h: 13.1µM*; CHX counter: -2.0; Shiga toxin inh: -2.9

How did CC[C@@]1(C(=O)OC)N[C@H](CN(C)S(=O)(=O)c2ccc(OC(F)(F)F)cc2)[C@@H]2C(=O)N(C)C(=O)[C@@H]21 do in these assays?
HCMV inh: 4.3
